The list is not random: actives were taken first. Their share in the collection is about 11%.
HTT aggregate: inhibitors of mutant huntingtin aggregate formation in PC12 cells; AID 1688; PC12 HttQ103-GFP aggregates, Acumen cytometry, 40 h; 220,000 tested, 1.1% active; Potency, µM (top dose mostly 46.1 µM), for the others: at the top dose activity change, negative = inhibition, hits mostly inhibitors; further: potency means the concentration at half of the fitted maximal effect; on the % scale 0 is the no-effect control and ±100 the full control effect; nearly all actives have a fitted effect of over 60% in size
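Using laser scanning cytometry, GFP-positive aggregates were counted after lysis of PC12 cells induced with 100 nM tebufenozide to express HTT exon 1 Q103–GFP. Compounds were tested in titration.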
ALDH1A1 inh: ALDH1A1 (human) enzyme inhibition. P00352. Purified ALDH1A1, NADH fluorescence, propionaldehyde substrate. Potency, µM (doses to about 75.3 µM), without a hit: at the highest dose activity, negative = inhibition, usual class: inhibitors. 220,000 tested, 7.3% active. AID 1030; active means well fitted inhibition curve with a large enough effect, not every such curve was filed as active; inconclusive means small, poorly fitted or top-dose-only effect, or another doubt; inactive means no such curve, though single readings can be large or run the other way;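 further: potency means the concentration at half of the fitted maximal effect; plate controls were no enzyme wells and a reference inhibitor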
PNC inhibitor: blocks assembly of the perinucleolar compartment. activity change (PNC), negative = inhibition, % at 10 µM. PC3M PTB-GFP, PNC prevalence imaging, 16 h; active compounds read low. 140,000 tested, 3.1% active. AID 2417;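 active means readout at or below -70, meaning at least 70% loss of cells showing the perinucleolar compartment, a nuclear body marking cancer cells; inconclusive means readout between -30 and a set limit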;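 further: plate controls were DMSO wells for no effect and camptothecin positive control wells for full effect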
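PC3M cells stably expressing PTB-GFP, 750–1000 cells/well, treated 16 h at 37 °C with compound (23 nl of library stock), in duplicate. After paraformaldehyde fixation and Hoechst stain, imaged at 20x; PNC prevalence scored by image analysis.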
GoLoco inh red: inhibitors of human Gai1-RGS12 GoLoco interaction (red fluorophore). Gai1:RGS12 GoLoco peptide FP, rhodamine, 10 min. 230,000 tested, 0.44% active. Potency, µM (doses to about 61.6 µM), inactives show top-dose activity, negative = inhibition, usual class: inhibitors. P63096; active means well fitted inhibition curve with a large enough effect, not every such curve was filed as active; inactive means no such curve, though single readings can be large or run the other way; further: potency means the concentration at half of the fitted maximal effect; on the % scale 0 is the no-effect control and ±100 the full control effect; nearly all actives have a fitted effect of over 30% in size
Target sequence (P63096 whole entry, looked up): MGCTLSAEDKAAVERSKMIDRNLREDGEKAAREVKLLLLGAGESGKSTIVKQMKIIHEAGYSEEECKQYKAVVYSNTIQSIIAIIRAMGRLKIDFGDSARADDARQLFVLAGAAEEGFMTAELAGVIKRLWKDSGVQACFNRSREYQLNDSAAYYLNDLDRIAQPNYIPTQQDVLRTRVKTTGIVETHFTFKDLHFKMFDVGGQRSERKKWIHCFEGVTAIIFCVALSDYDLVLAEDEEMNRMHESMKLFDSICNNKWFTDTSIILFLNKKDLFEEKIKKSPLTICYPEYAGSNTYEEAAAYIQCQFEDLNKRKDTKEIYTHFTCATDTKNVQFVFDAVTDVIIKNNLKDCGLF
HTT cytoprotect: protects HTT-Q103 PC12 cells, measured by ATP. PC12 HTT-Q103 induced, cytoprotection, ATP luminescence, 40 h. Potency, µM (titrated, usually from 56.4 µM), for the others: cytoprotection (ATP increase), usual class: activators. 230,000 tested, 0.14% active. AID 1471; further: potency means the concentration at half of the fitted maximal effect; % of control where 0% means no effect; nearly all actives have a fitted effect of over 45% in size
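PC12 cells with ecdysone-inducible HTT exon 1 Q103-GFP, induced with 100 nM tebufenozide and co-treated with library compounds in a dose series (1536-well, 1500 cells/well). Cytoprotection read as ATP content by ATPlite luminescence.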
HPGD inh: HPGD (human) dehydrogenase inhibition; P15428; purified HPGD, NADH fluorescence kinetic, PGE2 substrate; Potency, µM, inactives show at the top dose activity change, negative = inhibition, hits mostly inhibitors; 150,000 tested, 4.3% active; AID 894; active means well fitted inhibition curve with a large enough effect, not every such curve was filed as active; inconclusive means small, poorly fitted or top-dose-only effect, or another doubt; inactive means no such curve, though single readings can be large or run the other way; further: potency means the concentration at half of the fitted maximal effect; on the % scale 0 is the no-effect control and ±100 the full control effect
Target sequence (P15428 whole entry, looked up): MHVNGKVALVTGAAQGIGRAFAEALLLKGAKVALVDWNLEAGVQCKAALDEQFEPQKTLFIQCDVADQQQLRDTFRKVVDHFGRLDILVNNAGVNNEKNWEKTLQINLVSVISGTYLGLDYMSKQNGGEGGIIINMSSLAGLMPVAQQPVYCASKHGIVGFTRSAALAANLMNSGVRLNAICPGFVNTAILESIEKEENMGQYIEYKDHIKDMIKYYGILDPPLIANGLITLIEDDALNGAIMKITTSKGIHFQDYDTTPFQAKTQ
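NADH formation kinetics: reaction with 30 uM PGE2 and 1 mM NAD+ (final), 20 nM enzyme, Tris-HCl pH 8 with Tween 20, after 15 min compound preincubation at room temperature. Fluorescence change, last versus first of five reads.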
An asterisk follows results filed as active; ? = inconclusive; · = no result shown; [ ] = dose if it differs, or a comment. Unless noted, the call rests on the fitted dose curve; in most records, active means well fitted curve in the direction sought with a large enough effect; inconclusive means small, poorly fitted or top-dose-only effect, or another doubt; inactive means no such curve, though single readings can be large; an effect the other way counts as inactive or inconclusive.

SMILES	HTT aggregate	ALDH1A1 inh	PNC inhibitor	GoLoco inh red	HTT cytoprotect	HPGD inh
O=C(/C=C/c1ccc2c(c1)OCO2)Nc1c(C(=O)O)[nH]c2ccccc12	13.6%	?	-24.7	-23.8%	-37.3%[10 µM]	15.8µM*
Cc1nc(NC(=O)c2ccccc2)sc1-c1csc(Nc2ccc(F)cc2)n1	?	?	-100.0*	28.5%	-60.3%	?
CN=C1C=CC(=C(c2ccc(N(C)C)cc2)c2ccc(N(C)C)cc2)C=C1	8.91µM*	·	·	·	-98.7%	·
CCOC(=O)C1=C(C)NC(C)=C(C(=O)OCC)C1c1ccc(C)o1	0.3%[9.22 µM]	7.0%	·	-9.1%	5.8%[10 µM]	·
CC(C)(C)N1C(=O)[C@H]2[C@H]3[C@H](O)[C@H](O)C/C(=N/OCc4ccccc4)[C@@H]3CC[C@@H]2C1=O	·	-13.4%[13.5 µM]	·	·	-4.5%[10 µM]	·
CC(C)CCn1c(CN2CCOCC2)nc2c1c(=O)n(C)c(=O)n2C	-4.1%	14.1µM*	?	-2.3%	5.7%[10 µM]	-11.7%
O=C(O)c1ccc(CN2C(=O)CSC2=S)cc1	?	12.6µM*	?	126.5%	?	-20.7%
Cc1c(C(=O)N2CCCCC2)nnn1-c1nonc1N	12.6%	7.94µM*	?	-5.3%	11.6%	15.8µM*
CCC(C)(C)NC(=O)Cc1ccccc1OC	5.1%	6.8%	31.6	-3.9%	-10.7%	-11.3%
CCC(=O)N1CCc2cc(S(=O)(=O)Nc3ccc4c(c3)OCCO4)ccc21	7.94µM*	-6.4%	-22.0	2.8%	25.8%	-1.6%
Cc1ccc(SCCNC(=O)/C=C/c2ccccc2Cl)cc1	14.1%	12.6µM*	?	-11.5%	-3.3%	?
S[C@@H]1CCCN(Cc2ccccc2)C1	·	-8.2%[13.5 µM]	·	11.3%[14.2 µM]	17.3%[10 µM]	-0.7%
COc1ccccc1NC(CC(=O)c1ccccc1)C(=O)OCC(=O)c1ccc(Br)cc1 (centres undefined)	-11.1%	?	26.8	1.5%	-15.7%[10 µM]	-9.5%
Cc1ccc(C(CCN(Cc2ccccc2)C(=O)c2ccco2)c2ccco2)cc1 (centres undefined)	22.3%	20µM*	?	8.3%	15.7%[10 µM]	?
Cc1nc(SCC(=O)c2ccccc2)n[nH]1	13.4%	22.4µM*	?	0.0%	-9.4%	?
O=C(NNC(=S)NC(=O)c1ccccc1[N+](=O)[O-])c1ccccc1	?	-4.4%	?	12.9%	-0.5%[1.9 µM]	-2.4%
C/C(N)=C(/C#N)C(=O)CSc1nncn1-c1ccccc1	29.1%	18.7%	·	5.0%	10.4%[10 µM]	·
O=C(COc1ccccc1Cl)Nc1cnn(Cc2ccccc2)c1	6.2%	?	-94.0*	-4.0%	11.0%	-19.6%
O=C(NCCN1CCc2ccccc2C1)C1CC(=O)N(C2CCCC2)C1 (centres undefined)	?	35.5µM*	0.2	-8.0%	10.2%	?
O=c1c(-c2ccc(Cl)cc2)nc2cnc(N3CCOCC3)nc2n1C1CC1	·	11.2%	·	-1.7%	-3.4%	-8.0%
O=C(CCc1ccc(S(=O)(=O)N2CCOCC2)cc1)N/N=C/c1ccc(O)c(O)c1O	11.1%	12.6µM*	-110.5*	-1.5%	·	?
Cc1ccc(C(=O)Nc2ccc3c4c(cccc24)CC3)cc1[N+](=O)[O-]	23.4%	8.1%	-81.3*	1.9%	-7.4%[10 µM]	?
CC1CCc2nn(CC(=O)NC3CCCC(C)C3C)cc2C1 (centres undefined)	-4.4%	2.3%	-26.1	14.3%	4.1%	14.1µM*
Cc1oc(-c2ccccc2)nc1CS(=O)CC(=O)N1CCc2ccccc2C1 (centres undefined)	15.6%	25.1µM*	22.3	1.8%	-8.5%	?
CCOC(=O)c1c(N)sc(C(=O)Nc2ccccc2)c1C	-14.4%[9.22 µM]	10µM*	·	5.9%	-50.4%[10 µM]	·
SMILES	HTT aggregate	ALDH1A1 inh	PNC inhibitor	GoLoco inh red	HTT cytoprotect	HPGD inh
C/C(=N\NC(=S)Nc1ccccc1C)c1ccc(O)cc1	-4.7%	20µM*	·	1.1%	-22.0%	·
CN(C)c1ncc2nc(-c3cc(F)cc(F)c3)c(=O)n(C)c2n1	·	?	·	9.9%	-9.3%	·
CCOC(=O)Cc1c(C)nc2c(-c3ccc(Cl)cc3)c(C)[nH]n2c1=O	17.8µM*	?	42.6	5.8%	-67.9%	?
Cc1cc(O)c2c(c1O)C(=O)C(O)=C(O)C2=O	·	?	·	-70.9%	-31.0%	?
Nc1c([N+](=O)[O-])c(=O)oc2ccccc12	9.6%	5.7%	·	2.2%	-12.3%	·
CN1CCN(C(=S)Nc2cc([N+](=O)[O-])ccc2Cl)CC1	-11.0%	20µM*	-24.3	-4.0%	-5.8%[10 µM]	-10.9%
O=C1c2ccc(Br)cc2C(=O)N1c1ccc(Cc2ccncc2)cc1	-3.4%[9.22 µM]	10.6%	·	3.9%	-9.0%[10 µM]	·
CC[C@@H](C)CN1C(=O)N[C@@H](c2ccccc2)C(C(=O)OC)=C1C	·	11.5%[13.5 µM]	·	-0.5%[14.2 µM]	5.9%[10 µM]	-1.5%
CC(=O)C1=C(C)NC(SCSc2ccccc2)=C(C#N)C1c1cccnc1 (centres undefined)	-6.1%	?	-86.4*	10.2%	-3.7%	-14.1%
O=C(NC(C(=O)c1ccccc1)N1CCOCC1)c1cccs1 (centres undefined)	0.3%	?	-28.7	-3.2%	-0.6%[10 µM]	-19.6%
CN(C(=O)CCl)C1CCCc2ccccc21 (centres undefined)	?	0.398µM*	·	1.9%	28.3%	·
COc1ccc2nc(NCCCO)[nH]c2c1	3.4%	2.5%	38.9	-8.2%	18.1%[10 µM]	-1.7%
Cc1ccc(O)c(C2=NNC(O)(C(F)(F)F)C2)c1 (centres undefined)	4.3%	9.2%	26.9	5.0%	0.2%	25.1µM*
COc1ccccc1Nc1nc(-c2cccs2)cs1	12.8%[9.22 µM]	3.98µM*	-22.6	54.3%	-25.4%	-28.8%
Cc1ccc(CNC(=O)c2ccc(N3CCc4ccccc43)c([N+](=O)[O-])c2)cc1	-24.8%	?	74.7	1.5%	2.1%[10 µM]	-23.0%
O=C(O)c1ccc(NC2=C(N3CCOCC3)C(=O)c3ccccc3C2=O)cc1	-13.1%	18.9µM*	?	1.4%	8.8%[10 µM]	-12.3%
CNc1ccccc1C(C)(C)c1cc(C)[nH]n1	0.3%	9.6%	·	2.8%	-8.1%	·
Cc1ccc(S(=O)(=O)/C(C#N)=C/c2c(N3CCC(C(N)=O)CC3)nc3ccccn3c2=O)cc1	3.9%	?	?	2.7%	-4.3%	25.1µM*
COCCn1c(SCC(=O)N2CCc3ccccc3C2)nc2cc(Cl)ccc2c1=O	-31.8%	?	14.2	2.9%	·	-12.6%
